Marburg entry inh = blocks Marburg virus binding to or entry into cells. Marburg virus pseudotyped entry inhibition, cell reporter. AID 540276. 300,000 tested, 1.8% active. Potency, µM (titrated, usually from 37.8 µM), for the others: at the top dose activity change, negative = inhibition, actives largely listed as inhibitors; calls by dose curve; tested in HEK293 cells; further: potency means the concentration at half of the fitted maximal effect
HCMV inh = human cytomegalovirus inhibition; 410,000 tested, 4.5% active; HFF cells, HCMV-luciferase reporter, 72 h; hits give low values; activity change, negative = inhibition, % at 57.5 µM; AID 1259415; in the data active means activity change below about -60%; inconclusive means no clear call, values can overlap the other calls; inactive means above about -39%
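Two compound doses tested in HFFs infected with HCMV-luciferase, MOI 1 PFU/cell, 72 h at 37C. Lysate luminescence read with OneGlo; data normalized against buffer-only and 10uM Salinomycin inhibitor controls.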
LASV entry inh = inhibitors of Lassa virus binding or cell entry; Potency, µM (top dose mostly 37.9 µM), for the others: at the highest dose activity change, negative = inhibition, usual class: inhibitors; AID 540256; 300,000 tested, 1.2% active; Lassa virus pseudotype entry inhibition, cell reporter; calls by dose curve; tested in HEK293 cells; further: potency means the concentration at half of the fitted maximal effect; nearly all actives have a fitted effect of over 50% in size
FMDV inh = antivirals against foot and mouth disease virus; FMDV antiviral cell-based qHTS; Potency, µM (series often up to 57.9 µM), for the others: at the highest dose activity change, negative = inhibition, hits mostly inhibitors; 410,000 tested, 1.2% active; AID 1159524; calls by dose curve; tested in HEK293T cells; further: read-out not given here; potency means the concentration at half of the fitted maximal effect; nearly all actives have a fitted effect of over 45% in size
Starred values were filed as active, the others as inactive; [ ] = another dose, or the depositor's remark. In the library only some 6.2% were active in any assay of this set; here they are far more common. On the % scale 0 is the no-effect control and ±100 the full control effect.

For Cc1ccc(S(=O)(=O)NCC(c2ccc(N(C)C)cc2)N2CCc3ccccc32)cc1 (configuration not stated) the results were HCMV inh 4, LASV entry inh -3%[46.1 µM] and FMDV inh -1%.
`O=C(Nc1ccc(OCC(F)(F)C(F)F)c(C(F)(F)F)c1)c1ccccc1O` gave Marburg entry inh inconclusive, HCMV inh -97*, LASV entry inh inconclusive and FMDV inh inconclusive.
Screening CN(Cc1nc2ccccc2c(=O)[nH]1)C(=O)c1cccc(S(=O)(=O)N2CCc3ccccc32)c1 returned Marburg entry inh inconclusive, HCMV inh -67*, LASV entry inh 4µM* and FMDV inh -13%.
`CCc1ccc(NC(=O)c2sc3nc4n(c(=O)c3c2C)CCC4)cc1` gave HCMV inh -29 and FMDV inh -3%.
Cc1ccccc1NC(=O)c1ccc([N+](=O)[O-])o1 was read as Marburg entry inh inconclusive, HCMV inh -13, LASV entry inh -18% and FMDV inh -30%.
`O=C1c2cccc3cccc(c23)C(=O)N1c1ccc2ncccc2c1` gave Marburg entry inh inconclusive, HCMV inh -31, LASV entry inh inconclusive and FMDV inh -4%.
For O=C(N[C@H]1CCC(=O)N(CCSc2ccc(Br)cc2)CC1)OCc1ccccc1 the results were HCMV inh -10 and FMDV inh 32µM*.
COc1cc2c(cc1OC)C(c1cc(Br)ccc1F)N(C(=O)CCl)CC2 (configuration not stated) was read as Marburg entry inh -4%, HCMV inh -93* and FMDV inh 28µM*.
Screening COC(=O)C1=C(c2ccc(OC(F)(F)F)cc2)C[C@@H]2CC[C@H]1N2C(=O)N1CCC(C)CC1 returned HCMV inh -64* and FMDV inh inconclusive.
For CCCCNCCOCCOc1ccccc1-c1ccccc1 the results were Marburg entry inh inconclusive, HCMV inh inconclusive, LASV entry inh inconclusive and FMDV inh -23%.
Screening Cn1nnnc1Sc1ncnc2scc(-c3ccc(C(F)(F)F)cc3)c12 returned HCMV inh -99* and FMDV inh 11µM*.
COc1ccccc1C(CCNCc1ccccc1)c1ccc(OC(C)C)cc1 (configuration not stated) was read as HCMV inh -102* and FMDV inh inconclusive.
CCCCCSc1cc(O)c(C(CNC)C(C)C)cc1OC (configuration not stated) was read as Marburg entry inh 18µM*, HCMV inh -4, LASV entry inh inconclusive and FMDV inh -13%.
`CN(C)CCCOc1ccc(-c2cc3nc(NCc4cccnc4)n(C)c(=O)c3s2)cn1` gave HCMV inh 58 and FMDV inh 20%.
O=C(N/N=C/c1c[nH]c2ccccc12)c1cc(Br)ccc1O was read as HCMV inh 19 and FMDV inh 42%.
Screening c1ccc2c(c1)[nH]c1c(N3CCCC3)ncnc12 returned Marburg entry inh inconclusive, HCMV inh inconclusive, LASV entry inh -27% and FMDV inh 13µM*.
For O=[N+]([O-])c1cccc(-c2nc3ccc([N+](=O)[O-])cc3[nH]2)c1 the results were Marburg entry inh inconclusive, HCMV inh 11, LASV entry inh -9% and FMDV inh -6%.
For O=C(CCC(=O)N1CCCC1)Nc1nnc(C(F)(F)F)s1 the results were Marburg entry inh 23%, HCMV inh 17 and LASV entry inh 0%.
`CC1Cc2ccccc2N1S(=O)(=O)c1cccc(C(=O)NCc2ccncc2)c1` (configuration not stated) gave Marburg entry inh 7.9µM*, HCMV inh -89*, LASV entry inh -20% and FMDV inh -30%.
For Cn1c(-c2ccc(F)cc2)cnc1NCc1ccccc1 the results were Marburg entry inh 23µM*, HCMV inh -1, LASV entry inh 9% and FMDV inh 6%.
Screening COc1ccc(CN2Cc3cnnn3-c3ccccc3C2C#N)cc1 (configuration not stated) returned HCMV inh -110* and FMDV inh 25µM*.
For Clc1cccc(N2Cc3cc(-c4ccccc4)ccc3-n3nncc3C2)c1 the results were HCMV inh -108* and FMDV inh inconclusive.
`COc1ccc(Cn2c(C(=O)O)c(CNCc3ccc(OC)cc3OC)c3ccc(C)cc32)cc1` gave HCMV inh inconclusive, LASV entry inh 0%[46.1 µM] and FMDV inh inconclusive.
`COc1ccc(-c2n[nH]c(C)c2-c2cnn(-c3ccccc3)c2)c(O)c1C` gave Marburg entry inh -27%, HCMV inh -77*, LASV entry inh -16% and FMDV inh 5%.
COCCn1c(=NC(=O)c2ccc(S(=O)(=O)N3CCc4ccccc4C3)cc2)sc2cc(S(N)(=O)=O)ccc21 was read as Marburg entry inh 14%, HCMV inh -19, LASV entry inh 3% and FMDV inh 6%.
For COc1cc2c(cc1OC)C(C1C(=O)CC(C)(C)CC1=O)N(C(=O)CCl)CC2 (configuration not stated) the results were Marburg entry inh inconclusive, HCMV inh -39, LASV entry inh inconclusive and FMDV inh 0%.
Screening O=C(Cc1cccc(NC(=O)C2CCN(C(=O)C3CC3)CC2)c1)Nc1cccc(C(=O)N2CCCC2)c1 returned HCMV inh inconclusive and FMDV inh -5%.
For OCCN(CCO)CC(O)CN1c2ccccc2Sc2ccccc21 (configuration not stated) the results were Marburg entry inh 0% and FMDV inh -6%.
C=CCN1C(=O)c2ccc(C(=O)N(C)CC(=O)Nc3ccccc3Br)cc2C1=O was read as Marburg entry inh 12%, HCMV inh 26, LASV entry inh inconclusive and FMDV inh -11%.
`O=[N+]([O-])c1ccc(/C=C/c2ccncc2)cc1` gave HCMV inh -27 and FMDV inh 28%.
For O=C(O)C1CCN(c2nc(-c3ccccc3)c3cc(Br)ccc3n2)CC1 the results were Marburg entry inh 27%, HCMV inh -29, LASV entry inh inconclusive and FMDV inh -21%.
COc1ccc2c(c1)-c1c(ssc1=S)C(C)(C)N2 was read as Marburg entry inh 5%, HCMV inh -89* and LASV entry inh 2%.
For O=C(N[C@@H]1C/C=C\C[C@H](CC(=O)N(CCO)Cc2ccccc2)C(=O)N[C@@H](Cc2ccccc2)COC1=O)OCC1c2ccccc2-c2ccccc21 the results were HCMV inh -69* and FMDV inh -11%.
Screening CCN(Cc1ccccc1)C(c1ccncc1)c1nnnn1C(C)(C)C (configuration not stated) returned Marburg entry inh -19%, HCMV inh -25, LASV entry inh -47% and FMDV inh -23%.
For O=S(=O)(NCc1cccnc1)c1ccc2ccccc2c1 the results were Marburg entry inh -19%[46.1 µM], HCMV inh -63*, LASV entry inh -6%[46.1 µM] and FMDV inh 22%.
Screening CCOC(=O)c1ccc(NC(=O)Nc2ccc3snnc3c2)cc1 returned Marburg entry inh 16%[46.1 µM], HCMV inh -106*, LASV entry inh 10%[46.1 µM] and FMDV inh -4%.
